Test results from PubChem BioAssay (NCI).
The panel holds about 83,000 compounds, 20% with a hit somewhere; the sample as a whole holds those more often.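 48-hour exposure, single concentration, 96-well plates; percent growth endpoint where 0 means no net growth. Active: below 10.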 A number with no mark means an inactive call. Calls of active or inactive are those of the source.

Experiments:
Test in all cases: NCI-60 one-dose screen, 48 h (100 = growth as untreated, 0 = no growth, -100 = all killed)
Conditions in all cases: 10 µM unless noted
RPMI-8226 leukemia = test system: RPMI-8226 leukemia
OVCAR-8 ovarian = test system: OVCAR-8 ovarian
OVCAR-5 ovarian = test system: OVCAR-5 ovarian
OVCAR-4 ovarian = test system: OVCAR-4 ovarian
SK-OV-3 ovarian = test system: SK-OV-3 ovarian
IGROV1 ovarian = test system: IGROV1 ovarian
OVCAR-3 ovarian = test system: OVCAR-3 ovarian
HS 578T breast = test system: HS 578T breast
NCI/ADR-RES ovarian = test system: NCI/ADR-RES ovarian
T-47D breast = test system: T-47D breast

Compound | growth (RPMI-8226 leukemia) | growth (OVCAR-8 ovarian) | growth (OVCAR-5 ovarian) | growth (OVCAR-4 ovarian) | growth (SK-OV-3 ovarian) | growth (IGROV1 ovarian) | growth (OVCAR-3 ovarian) | growth (HS 578T breast) | growth (NCI/ADR-RES ovarian) | growth (T-47D breast)
O=c1[nH]c2ccccc2cc1CSc1ccccc1Nc1nccc(-c2ccc(C(F)(F)F)cc2)n1 | 62.6% | 38.1% | 103% | 48.7% | 117% | 67.8% | 69.8% | 68.3% | 63.2% | 66.7%
COc1cc(/C=C/C(=O)c2ccc(F)cc2)ccc1Oc1nc(NCCO)nc(N2CCOCC2)n1 | -1.38% (active) | 86.1% | 98.8% | 88.4% | 113% | 70.6% | 98.8% | 83.8% | 78.9% | 96.5%
C=CCn1c(SCC(=O)c2ccc(Br)cc2)nnc1-c1c[nH]c2ccccc12 | 98.8% | 94.7% | 96.8% | 109% | 113% | 86.7% | 110% | 106% | 98.8% | 97%
O=C(CSc1nnc(-c2ccc3nc(-c4ccc(Cl)cc4)[nH]c3c2)o1)Nc1ccc(C(=O)/C=C/c2ccc(Cl)cc2)cc1 | 4.95% (active) | 97.1% | 108% | 101% | 110% | 85.5% | 121% | 89% | 105% | 87.1%
COc1ccc2[nH]cc(-c3cc(N)n4nc(-c5c[nH]c6ccc(OC)cc56)cc4n3)c2c1 | -22.7% (active) | -62.6% (active) | 8.81% (active) | -8.27% (active) | 144% | 44.5% | 103% | 121% | 88.6% | -21.7% (active)
O=C(CCN1C(=O)/C(=C/c2ccccc2)SC1=S)N1CCOCC1 | 67.7% | 99.6% | 94.8% | 101% | 98.5% | 88.5% | 110% | 100% | 98.8% | 65.7%
NS(=O)(=O)c1cccc(Nc2nc(SCC(=O)c3ccc(Br)cc3)nc3ccccc23)c1 | 46.1% | 39.5% | 115% | 43.6% | 90.1% | 85.4% | 44% | 59.6% | 82.8% | 31.9%
Cc1cccc2sc(/N=C(\N)C(Cl)(Cl)Cl)nc12 | 105% | 102% | 119% | 97.4% | 101% | 98.3% | 115% | 97.1% | 108% | 74.8%
N#Cc1nc(-c2ccccc2)oc1S(N)(=O)=O | 46.2% | 79.1% | 74.1% | 84.2% | 135% | 49.2% | 77.4% | 95% | 82.7% | 64.1%
COc1ccccc1C(=O)CSc1nc(Nc2ccc(S(N)(=O)=O)cc2)c2ccccc2n1 | 90.8% | 90.5% | 90.8% | 86.6% | 121% | 95.5% | 107% | 96.9% | 106% | 89.6%
COc1ccc(C(=O)/C=C/c2ccc(OCc3ccc(C)cc3)c(OC)c2)cc1OC | 8.56% (active) | 49.1% | 95.4% | 60.9% | 100% | 84% | 76.8% | 91.4% | 53.7% | 45.6%
CN1C(=S)N(C)C2C1NN=C1SC(c3ccccc3)=CC(=O)N12 (stereo not given) | 93.9% | 94.4% | 103% | 85.7% | 102% | 97.5% | 107% | 107% | 97.6% | 69.5%
C/C(=N/NC(N)=S)c1ccc(Nc2nc(SCC(C)C)nc(-c3ccc(F)cc3)c2C#N)cc1 | 34.2% | -3.63% (active) | 29.2% | 26.5% | 28.9% | 21.2% | -19.5% (active) | 4% (active) | -14.6% (active) | 21.6%
Nc1nc(N)c2c(n1)NC(c1ccc(F)cc1)CC(c1ccc(Nc3nc(NCCO)nc(Nc4ccc(Cl)cc4)n3)cc1)=N2 (stereo not given) | -37.6% (active) | 29% | 72% | 3.03% (active) | 84% | -25.9% (active) | 14.1% | 42.8% | 64.5% | 60%
CCC/C=C/C=C/C(=O)N[C@@H](Cc1cc(F)cc(F)c1)C(=O)N[C@@H]1C(=O)N2CCC[C@H]2C(=O)N2CCCC[C@H]2C(=O)N[C@@H](C)C(=O)N2C[C@H](C)C[C@H]2C(=O)O[C@H]1C | -0.71% (active) | 18.4% | 24.6% | 22.3% | 30% | 40.8% | 19.1% | 31% | 20.8% | 15.9%
Fc1ccc(-c2cc3nc(C(Cl)Cl)nc(-c4ccccc4)n3n2)cc1 | -16.1% (active) | 8.61% (active) | -20.3% (active) | -16.9% (active) | -18.6% (active) | 46.5% | -43.1% (active) | -18% (active) | 10.6% | 22.1%
CCN1CCN(/C(=N\c2sc(-c3ccccc3)nc2-c2ccccc2)c2ccccc2)CC1 | 57.7% | 97.1% | 91.8% | 31.8% | 99.5% | 92.9% | 87.2% | 92.2% | 82.1% | 63.7%
Cc1cc2nc3c4cc(Cl)ccc4n(CC(=S)NCCN(C)C)c3nc2cc1C | -19.6% (active) | -66.9% (active) | -42.6% (active) | -24.1% (active) | -16.4% (active) | -74% (active) | -47% (active) | 51.4% | -56.4% (active) | 61.7%
CN1CCN(Cc2ccc(NC(=O)c3cncc(C#Cc4cnc5[nH]ncc5c4)c3)cc2C(F)(F)F)CC1 | 31.2% | 41.3% | 41.6% | 54.5% | 2.28% (active) | 7.92% (active) | 51.9% | 20.1% | 75.8% | 40.7%
CCN1C(=S)N(CC)C2C1NN=C1SC(c3ccccc3)=CC(=O)N12 (stereo not given) | 107% | 99.4% | 107% | 115% | 110% | 109% | 119% | 114% | 99.6% | 108%
Cc1cccc(/C=C/c2nn3c(-c4ccco4)nnc3s2)c1 | 100% | 100% | 98.2% | 98.7% | 114% | 98.6% | 110% | 106% | 91.6% | 89.2%
COC(=O)C1CCCN(S(=O)(=O)/N=C2\NC(=O)NC2=C(Cl)Cl)C1 (stereo not given) | 0.297% (active) | 105% | 130% | 119% | 106% | 107% | 122% | 110% | 111% | 68.2%
COc1ccc(/C=C2\SC(=Nc3cc(C)on3)NC2=O)cc1 | 98.2% | 102% | 97.6% | 109% | 113% | 99.2% | 116% | 96.9% | 98.6% | 104%
COc1cc(N=Cc2sc(Nc3nccs3)nc2O)cc(OC)c1OC | 81.6% | 81.2% | 103% | 82.9% | 104% | 66% | 82.8% | 80.5% | 78.4% | 89.3%
O=C(N/N=C/c1ccc(Cl)s1)c1[nH]c2ccc(Br)cc2c1-c1ccccc1 | 5.6% (active) | 2.09% (active) | 52.9% | 69.5% | 29.6% | 19.5% | 20.8% | 27% | 17.2% | 64.7%
NC(=O)c1cc(-c2ccc3ncnc(N4CCc5cc(F)c(Cl)cc54)c3c2)cnc1N | -8.02% (active) | 32.8% | 36.5% | 10.4% | 35.9% | -41.2% (active) | 1.86% (active) | -7.69% (active) | 60.2% | 0.0054% (active)
Cc1[nH]nc2ncc(C#Cc3cncc(C(=O)Nc4ccc(CN5CCN(C)CC5)c(C(F)(F)F)c4)c3)cc12 | 29.9% | 37.8% | 20.5% | 50.7% | 0.879% (active) | 1.84% (active) | 37.8% | 9.15% (active) | 78% | 32.6%
